We go through 15 compounds from PubChem BioAssay (EPA / NIEHS).

Common to all, as to settings: mRNA level, 48 h; actives raise or lower the signal
Read-out in assay [1]: Cytochrome P450 2C19 (Homo sapiens) (UniProt P33261)
Description: LTEA_HepaRG_CYP2C19: Life Technologies and Expression Analysis (LTEA) Assay for CYP2C19 using HepaRG (AID 2283482). Put shortly: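 HepaRG, 48 h chemical exposure, 8-pt half-log series from 100 uM in 0.5% DMSO, duplicates. Readout: CYP2C19 mRNA by TaqMan qRT-PCR, housekeeping-normalized. Bidirectional fit vs DMSO baseline; phenobarbital 1mM as induction control.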

Read-out in a further assay: CYP2C8 (gene 1558)
Nature of the assay: LTEA_HepaRG_CYP2C8: Life Technologies and Expression Analysis (LTEA) Assay for CYP2C8 using HepaRG (AID 2283483). Put shortly:
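Differentiated human HepaRG cells were exposed for 48 h in serum-free induction medium to eight half-log concentrations up to 100 uM in 0.5% DMSO, in duplicate. CYP2C8 mRNA was measured by TaqMan qRT-PCR, normalized to ACTB, GAPDH and POLR2A, and fitted bidirectionally against DMSO.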

Read-out in the next assay: CYP2C9 (gene 1559)
Description: LTEA_HepaRG_CYP2C9: Life Technologies and Expression Analysis (LTEA) Assay for CYP2C9 using HepaRG (AID 2283484). Put shortly: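 Differentiated human HepaRG cells were exposed 48 h in serum-free induction medium to eight half-log concentrations up to 100 uM in 0.5% DMSO. CYP2C9 mRNA was measured by qRT-PCR, normalized to ACTB, GAPDH and POLR2A, and fitted bidirectionally against DMSO.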

Read-out in a further assay: CYP2E1 (gene 1571)
Nature of the assay: LTEA_HepaRG_CYP2E1: Life Technologies and Expression Analysis (LTEA) Assay for CYP2E1 using HepaRG (AID 2283485). Put shortly:
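HepaRG cells in serum-free induction medium exposed 48 h to test chemicals, 8 half-log concentrations up to 100 uM in 0.5% DMSO, duplicate. CYP2E1 mRNA by qRT-PCR, normalized to ACTB, GAPDH, POLR2A; bidirectional fit versus DMSO.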

Read-out in assay [2]: Cytochrome P450 3A4 (Homo sapiens) (UniProt P08684)
Description: LTEA_HepaRG_CYP3A4: Life Technologies and Expression Analysis (LTEA) Assay for CYP3A4 using HepaRG (AID 2283487). In a few lines: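 Differentiated HepaRG cells, plated 48 h, then dosed 48 h in serum-free induction medium with 0.5% DMSO, 8 half-log concentrations up to 100 uM, duplicate. CYP3A4 mRNA by qRT-PCR, normalized to ACTB/GAPDH/POLR2A; bidirectional fit versus DMSO.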

Read-out in assay [3]: DNA damage-inducible transcript 3 (DDIT3), DDIT3 (gene 1649)
Description: LTEA_HepaRG_DDIT3: Life Technologies and Expression Analysis (LTEA) Assay for DNA damage-inducible transcript 3 (DDIT3) using HepaRG (AID 2283488). In a few lines: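 Differentiated human HepaRG cells in serum-free induction medium were exposed in duplicate for 48 h to 8 concentrations (top 100 uM, half-log steps, 0.5% DMSO). DDIT3 mRNA measured by TaqMan qRT-PCR, normalized to ACTB/GAPDH/POLR2A; bidirectional fit versus DMSO.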

Read-out in assay [4]: Early growth response protein 1 (EGR1) transcription factor, EGR1 (gene 1958)
Nature of the assay: LTEA_HepaRG_EGR1: Life Technologies and Expression Analysis (LTEA) Assay for Early growth response protein 1 (EGR1) transcription factor using HepaRG (AID 2283490). Put shortly:
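Differentiated human HepaRG cells in serum-free induction medium were exposed in duplicate for 48 h to eight concentrations (top 100 uM, half-log steps) in 0.5% DMSO. EGR1 mRNA was quantified by qRT-PCR, normalized to ACTB, GAPDH and POLR2A, and fitted bidirectionally versus DMSO.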

Read-out in assay [5]: Ezrin (EZR), EZR (gene 7430)
Nature of the assay: LTEA_HepaRG_EZR: Life Technologies and Expression Analysis (LTEA) Assay for Ezrin (EZR) using HepaRG (AID 2283491). Put shortly: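 EZR transcript levels came from Fluidigm qRT-PCR and were normalized to three housekeeping genes after 48 h chemical exposure of HepaRG cells. Dosing used an 8-point half-log series with a 100 uM top concentration in 0.5% DMSO, tested in duplicate; both directions were fitted versus vehicle.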

Read-out in a further assay: CYP3A5 (gene 1577)
Description: LTEA_HepaRG_CYP3A5: Life Technologies and Expression Analysis (LTEA) Assay for CYP3A5 using HepaRG (AID 2283493). Put shortly: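 Differentiated HepaRG cells in serum-free induction medium were dosed 48 h with test chemicals (8-point half-log series, top 100 uM, 0.5% DMSO, duplicate). CYP3A5 mRNA measured by qRT-PCR, normalized to ACTB, GAPDH, POLR2A; bidirectional fit versus DMSO.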

Read-out in assay [6]: Fatty Acid-Binding Protein 1 (FABP1), FABP1 (gene 2168)
Nature of the assay: LTEA_HepaRG_FABP1: Life Technologies and Expression Analysis (LTEA) Assay for Fatty Acid-Binding Protein 1 (FABP1) using HepaRG (AID 2283494). In a few lines:
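Differentiated human HepaRG cells were exposed in duplicate for 48 h in serum-free induction medium to 8-point half-log concentration series topping at 100 uM in 0.5% DMSO. FABP1 mRNA measured by TaqMan qRT-PCR, normalized to ACTB/GAPDH/POLR2A; bidirectional fit versus DMSO.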

Values joined by “and” are separate entries in the source; they are usually repeats but may differ in a detail not shown here. Equal values may be shown once. The source holds several records for some structures; these can differ, active in one and inactive in another. Active and inactive are the calls of the source. How the source made its calls: active means hit-call score of the fitted dose curve at least 0.9, where 1 is the maximum; inactive means score below 0.9.

Cytochrome P450 2C19 (Homo sapiens), sequence (P33261 whole entry, looked up): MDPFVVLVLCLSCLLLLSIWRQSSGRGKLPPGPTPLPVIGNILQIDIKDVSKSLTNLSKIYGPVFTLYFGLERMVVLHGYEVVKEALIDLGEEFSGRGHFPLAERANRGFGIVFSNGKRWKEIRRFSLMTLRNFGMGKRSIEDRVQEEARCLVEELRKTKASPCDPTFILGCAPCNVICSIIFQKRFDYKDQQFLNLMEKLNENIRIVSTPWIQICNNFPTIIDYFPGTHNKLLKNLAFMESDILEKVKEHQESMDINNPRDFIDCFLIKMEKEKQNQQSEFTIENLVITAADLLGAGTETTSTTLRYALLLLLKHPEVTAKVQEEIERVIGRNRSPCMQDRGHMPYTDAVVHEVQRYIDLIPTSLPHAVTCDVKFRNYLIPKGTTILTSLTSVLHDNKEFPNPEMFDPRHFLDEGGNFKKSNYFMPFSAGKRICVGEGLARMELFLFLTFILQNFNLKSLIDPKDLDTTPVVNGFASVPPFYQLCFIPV
Cytochrome P450 3A4 (Homo sapiens), sequence (P08684 whole entry, looked up): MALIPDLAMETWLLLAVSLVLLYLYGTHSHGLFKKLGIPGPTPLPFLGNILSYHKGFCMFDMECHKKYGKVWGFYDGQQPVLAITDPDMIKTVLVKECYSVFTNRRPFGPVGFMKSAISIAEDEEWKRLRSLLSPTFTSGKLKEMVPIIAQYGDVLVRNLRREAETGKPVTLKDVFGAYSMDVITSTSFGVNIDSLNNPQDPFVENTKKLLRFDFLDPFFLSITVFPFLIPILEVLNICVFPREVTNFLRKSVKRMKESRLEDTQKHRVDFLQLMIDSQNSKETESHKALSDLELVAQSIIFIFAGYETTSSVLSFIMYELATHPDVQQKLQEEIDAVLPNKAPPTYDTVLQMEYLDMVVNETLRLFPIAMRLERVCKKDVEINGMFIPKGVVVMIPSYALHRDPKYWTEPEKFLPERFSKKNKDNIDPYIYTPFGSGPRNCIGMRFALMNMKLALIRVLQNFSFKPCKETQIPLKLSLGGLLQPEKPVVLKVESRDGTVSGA

Turning to `CC(=O)[O][Hg][c]1ccccc1`, the AC50 was 5 µM (active) in assay [1]; 5 µM (active) with CYP2C8 (gene 1558); 0.862 µM (active) with CYP2C9 (gene 1559); 13.2 µM (active) in the assay with CYP2E1 (gene 1571); 3.76 µM (active) in assay [2]; 26.9 µM (active) in assay [4]. Besides, the AC50 in the assay with CYP3A5 (gene 1577) is 11 µM (active); in [6], 13 µM (active). For the same compound, the compound was called inactive in [3] and in [5].

With `Oc1cccc2cccnc12`, the call (in assay [1]; in the assay with CYP2C8 (gene 1558); with CYP2E1 (gene 1571); in assay [2]; in [3]; in assay [4]) was inactive. The call (in [5]; in the assay with CYP3A5 (gene 1577); in assay [6]) was inactive.

Turning to `O=C(O)C(F)(F)C(F)(F)C(F)(F)C(F)(F)C(F)(F)C(F)(F)C(F)(F)C(F)(F)C(F)(F)C(F)(F)F`, the outcome (in assay [1]; with CYP2C8 (gene 1558); in assay [2]; in assay [3]; in [4]; in assay [5]) was inactive. Further, the compound was called inactive in [6]. Further, the AC50 with CYP2C9 (gene 1559) is 47.8 µM (active); with CYP2E1 (gene 1571) it was 57 µM (active); in the assay with CYP3A5 (gene 1577), 21.4 µM (active).

`CCOP(=S)(OCC)SCSP(=S)(OCC)OCC`: the AC50 in [1] was 26.1 µM (active); with CYP2C8 (gene 1558), 0.121 µM (active); in the assay with CYP2E1 (gene 1571), 19.2 µM (active); in assay [2], 12.5 µM (active); in the assay with CYP3A5 (gene 1577) it was 0.236 µM (active); in assay [6], 12.1 µM (active). In addition, the outcome (with CYP2C9 (gene 1559); in [3]; in assay [4]; in assay [5]) was inactive.

Consider `CCC(=O)C(CC(C)N(C)C)(c1ccccc1)c1ccccc1` (stereo unspecified), for which the AC50 was 10.1 µM (active) in [1], 36.2 µM (active) with CYP2E1 (gene 1571) and 36.2 µM (active) in assay [3]. Also, the result (with CYP2C8 (gene 1558); in the assay with CYP2C9 (gene 1559); in assay [4]; in assay [5]; in the assay with CYP3A5 (gene 1577); in assay [6]) was inactive.

As to `O=C(O)C(F)(F)C(F)(F)C(F)(F)C(F)(F)C(F)(F)C(F)(F)F`, the AC50 is 0.576 µM (active) in assay [1] and 22.5 µM (active) in assay [6]. In addition, the result (with CYP2C8 (gene 1558); with CYP2C9 (gene 1559); in the assay with CYP2E1 (gene 1571); in [2]; in [3]; in assay [4]) was inactive. The result (in [5]; with CYP3A5 (gene 1577)) was inactive.

Consider `CCC(C)(C)c1ccc(O)c(C(C)(C)CC)c1`, for which the result (in [1]; in the assay with CYP2C8 (gene 1558); with CYP2C9 (gene 1559); in the assay with CYP2E1 (gene 1571); in assay [2]; in assay [3]) was inactive. Also, the compound was called inactive (in [4]; in assay [5]; with CYP3A5 (gene 1577); in assay [6]).

Take `CC12CC1(C)C(=O)N(c1cc(Cl)cc(Cl)c1)C2=O` (stereo unspecified): the AC50 in [1] was 8.3 µM (active); in the assay with CYP2E1 (gene 1571), 16.6 µM (active); in assay [2], 5.34 µM (active); in assay [6] it was 9.46 µM (active). The compound was classed as inactive (with CYP2C8 (gene 1558); in the assay with CYP2C9 (gene 1559); in assay [3]; in assay [4]; in assay [5]; with CYP3A5 (gene 1577)).

Consider `O=c1[nH]c(=O)[nH]c(=O)[nH]1`, for which the call (in assay [1]; with CYP2C8 (gene 1558); with CYP2C9 (gene 1559); with CYP2E1 (gene 1571); in assay [2]; in [3]) was inactive. In addition, the result (in [4]; in [5]; with CYP3A5 (gene 1577); in assay [6]) was inactive.

As for `CCCCCCCCc1ccc(O)cc1`, the result (in [1]; with CYP2C8 (gene 1558); with CYP2C9 (gene 1559); in the assay with CYP2E1 (gene 1571); in assay [2]; in [3]) was inactive. In addition, the outcome (in assay [4]; in [5]; with CYP3A5 (gene 1577)) was inactive. The AC50 in assay [6] is 71.8 µM (active).

Consider `CC(C)(c1ccccc1)c1ccc(O)c(C(C)(C)c2ccccc2)c1`, for which the AC50 is 83.2 µM (active) in assay [1]; 85 µM (active) with CYP2C8 (gene 1558); 85.4 µM (active) in the assay with CYP2C9 (gene 1559); 62.4 µM (active) with CYP2E1 (gene 1571); 12.3 µM (active) in assay [2]; 72.1 µM (active) in assay [4]. Besides, the AC50 in [6] is 48.7 µM (active). Besides, the compound was called inactive (in assay [3]; in assay [5]; with CYP3A5 (gene 1577)).

Consider `COc1cc(-c2ccc(N)c(OC)c2)ccc1N`, for which the outcome (in assay [1]; with CYP2C8 (gene 1558); with CYP2C9 (gene 1559); in assay [2]; in assay [3]; in assay [4]) was inactive. In addition, the result (in [5]; with CYP3A5 (gene 1577)) was inactive. Besides, the AC50 in the assay with CYP2C9 (gene 1559) was 77.4 µM (active); in the assay with CYP2E1 (gene 1571), 38.1 µM (active) and 24.1 µM (active); in assay [2] it was 19.9 µM (active); in assay [3], 80.3 µM (active); in assay [6], 46.3 µM (active) and 32.8 µM (active).

Consider `C=C(C)C(=O)[O][Sn]([CH2]CCC)([CH2]CCC)[CH2]CCC`, for which the AC50 in assay [1] is 2.64 µM (active); with CYP2C8 (gene 1558), 2.38 µM (active); in assay [2], 2.52 µM (active); in assay [3], 92.4 µM (active); in assay [5], 93.5 µM (active); in the assay with CYP3A5 (gene 1577), 4.68 µM (active). The call (in the assay with CYP2C9 (gene 1559); in the assay with CYP2E1 (gene 1571); in assay [4]; in assay [6]) was inactive.

On to `NC(=O)O`, for which the call (in [1]; in the assay with CYP2C8 (gene 1558); with CYP2C9 (gene 1559); in the assay with CYP2E1 (gene 1571); in [2]; in assay [3]) was inactive. Further, the compound was classed as inactive (in assay [4]; in [5]; with CYP3A5 (gene 1577); in assay [6]).

`C=CC(=O)OCCCCCC(C)C`: the call (in assay [1]; with CYP2C8 (gene 1558); in the assay with CYP2C9 (gene 1559); with CYP2E1 (gene 1571); in assay [2]; in assay [3]) was inactive. Moreover, the outcome (in [4]; in [5]; in the assay with CYP3A5 (gene 1577); in assay [6]) was inactive.
